This is an account of results in article PMC10163288.

B1: il2ra_site2_2erj_sap_27_mot_HHH_b1_08185_000000063_0001_41_55_H_._HHH_b1_03158_0001_0000300009_0000001_0_0001_af2pred_0001_1_af2pred_swapped (protein)
chain: SSSDAQERAREVLEEVIELLRQGNHEEAKKLLEEAREILEELGDRAAVRLIEAALRLLESLSSSS
B2: il2ra_site2_2erj_sap_22_mot_c2bf78bdce995293a161f7082e24b401_0001_af2_000000082_0001_17_32_H_._HHH_b2_05133_0001_0000600016_0000001_0_0001 (protein)
chain: SSSSDEELHEIFELLSLLLEAIQKGDDELFKKLVEEVRQLIEEKGSPNLREILEWLERHFHSSSS
B3: il2ra_site2_3nfp_normal_mot_HHH_b1_04264_000000089_0001_1_18_H_._332cd829babfe32ea4315b179459513b_0001_1_0001_0000100003_0000001_0 (protein)
chain: SQEVFEVIHKLREEGDPELAISLFALLAELLLHPENEELREKLEELLEIIKKNPEEAREVARKLP
B4: il2ra_site2_2erj_normal_mot_HHH_b1_07741_000000192_0001_1_20_H_._9b1ece5d1ebc94355a99c96473898622_0001_1_af2_0001_0000300001_0000001_0 (protein)
chain: DQEEFLRRAARENPETFIRYAELLAKDAGNPELLKLVEELKEEVEKGEIPPEEAAELVVEVLEEL
B5: il2ra_site2_2erj_sap_23_mot_HHH_b1_06697_000000025_0001_41_54_H_._HHH_b2_03690_0001_0000400021_0000001_0_0001 (protein)
chain: SSSSDYEERVKELLEELRELLEEGDEEKFEELVFEVSQLIFENNDFELFAELTEIFEEFIRSSSS
B6: il2ra_site1_2b5i_normal_mot_HHH_b2_04910_000000118_0001_1_19_H_._HHH_b1_05884_0001_0000500029_0000001_0 (protein)
chain: SSSSSEETRELQELFREADELDRRGNEEEAEEVLREAIELARQAGSRSMLKMLESALKELGSSSS
B7: il2ra_site1_3nfp_normal_mot_HHH_b1_05523_000000027_0001_1_19_H_._HHH_b1_07881_af2_0001_0000100003_0000001_0_af2pred_0001_af2pred_1 (protein)
chain: SSSSTEVSRRVLELIEEALELAQNGNPEEAEEVLREALKLAEEAGNESTARFIRKALEQSSSSSS
B8: il2ra_site1_3nfp_sap_10_mot_cc4219192d8ccd35c40e7b68f9a57604_0001_af2_000000124_0001_16_32_H_._HHH_b2_07250_0001_0000100001_0000001_0_0001 (protein)
chain: SSSSSEIEEEVRELLEEAEQLLKEGDWEEAAKVVEEAMKLASQANDDELDQLIMEWVRKLSSSSS
B9: il2ra_site1_3nfp_sap_18_mot_HHH_b2_03549_000000219_0001_1_18_H_._HHH_b1_06169_0001_0000200013_0000001_0_0001 (protein)
chain: NDERVASKLVEEAARSAGVDEVEVSVSNGTLHVEVSGGDRAARRVEEAAKQIAEWLGVEVEVTFE
B10: il2ra_site1_3nfp_normal_mot_HHH_b1_01231_af2_000000170_0001_1_16_H_._HHH_b1_02076_0001_0000200037_0000001_0_af2pred_0001_af2pred_1_swapped (protein)
chain: SSSSSSREELELKERVLRLLARIRDPEEARRVLEEAEELAKELGDERLLEELEKLLKRLGSSSSS
B11: il2ra_site2_3nfp_sap_21_mot_HHH_b1_06577_af2_000000152_0001_20_36_H_._HHH_b2_07686_0001_0000600063_0000001_0_0001 (protein)
chain: SSSSDEDEERVEKLIEEIERLLEEGDRDEAARLLLEATELAARINNDELARKLLELFLKIQSSSS
B12: il2ra_site2_3nfp_normal_mot_HHH_b1_03851_000000147_0001_21_38_H_._HHH_b1_04525_0001_0000600036_0000001_0 (protein)
chain: SSSSDEERREARELFEELQELLEENDKHAVFEVLMELFELAARTGDEEAARLVLEIYAQLRSSSS
B13: il2ra_site2_2erj_sap_10_mot_HHH_b1_08207_af2_000000250_0001_43_57_H_._HHH_b2_03076_0001_0000100015_0000001_0_0001 (protein)
chain: SSSSDWLHRLYELANRITELASRGNPEEAREVLEELQELAEEANSDNAKWVAEALEKHLNSSSSS
B14: il2ra_site2_3nfp_sap_16_mot_HHH_b1_03316_000000041_0001_39_56_H_._702997820559c2f17efcc64b63c1c749_0001_1_0001_0000200016_0000001_0_0001_af2pred_0001_1_af2pred_ … (protein)
chain: DSEKELFKEALEEGDPALIDAVALAIALAERGKPPEEIEKSVERWLRAQGVPPEEIEEILELLRK
B15: il2ra_site2_3nfp_normal_mot_HHH_b2_01406_000000272_0001_41_55_H_._HHH_b2_00362_0001_0000600032_0000001_0 (protein)
chain: SSSSSDEEEEELEERLEKALEEGDKHLAAQLAAELSELLARLNDPETAVRLAVKVLEFVLSSSSS
B16: il2ra_site2_3nfp_sap_26_mot_HHH_b1_07277_000000260_0001_23_39_H_._HHH_eva_0486_af2_0001_0000400016_0000001_0_0001 (protein)
chain: SAELARRIVELVRRGDPVAEALFALLADVAYKGDPELERLLEEALEALERGNPEEAEEIVRKALK
B17: il2ra_site1_2b5i_sap_17_mot_143f78fc0439b137266e145e81963a82_0001_1_af2_000000250_0001_37_51_H_._2548690152cc24afdf538b66510d0e06_0001_0001_0000200012_0000001_0 … (protein)
chain: SSSSDEKYDEVERLFKKALELRRAGKKEEAKEVLEEALKIAEEAKDEKLVEELKRFLELLSSSSS
B18: il2ra_site2_2erj_normal_mot_HHH_b1_00210_af2_000000043_0001_43_57_H_._HHH_b1_00702_0001_0000100006_0000001_0 (protein)
chain: SSSSDREEVEELLKELEEAYEEGDEEKFEELASRASVLIFQIGDFELWSELAELFAKLNKSSSSS
B19: il2ra_site1_2b5i_normal_mot_HHH_b1_08745_af2_000000166_0001_39_57_H_._HHH_b1_02799_0001_0000100008_0000001_0_af2pred_dldesign_0_af2pred (protein)
chain: SSSSSPEGKEVLRLLEEAEAALKAGDEAGARALLEKALEIAKKAKSNLFVKFVEAALKALESSSS

These entries were drawn from the full list. The true hit rate is not given. Values without a mark were called inactive.

il2ra, P01589, sequence (P01589 whole entry): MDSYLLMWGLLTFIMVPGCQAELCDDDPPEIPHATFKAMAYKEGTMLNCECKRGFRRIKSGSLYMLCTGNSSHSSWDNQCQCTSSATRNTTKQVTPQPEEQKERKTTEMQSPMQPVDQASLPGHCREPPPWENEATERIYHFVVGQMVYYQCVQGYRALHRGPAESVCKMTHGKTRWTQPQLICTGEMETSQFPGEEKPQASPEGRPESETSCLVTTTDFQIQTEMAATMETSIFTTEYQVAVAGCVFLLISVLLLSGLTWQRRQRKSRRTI

The experiment concerns the target il2ra, P01589. Kind of experiment: yeast display titration.
In the case of B1, the “apparent Kd” value was “no binding seen”. To B2 belongs “no binding seen”; to B3, “no binding seen”; to B4, “no binding seen”.

Turning to B5, the “apparent Kd” value is “no binding seen”.

Turning to B6, the “apparent Kd” value is “no binding seen”. To B7 belongs “no binding seen”. Under B8 stands “no binding seen”; under B9, “no binding seen”; under B10, “no binding seen”.

B11: the “apparent Kd” value was “no binding seen”. Under B12 stands “no binding seen”. For B13, the “apparent Kd” value is “no binding seen”. To B14 belongs “no binding seen”; to B15, “no binding seen”. Under B16 stands “no binding seen”; under B17, “no binding seen”; under B18, “no binding seen”. Under B19 stands “no binding seen”.
